# A number with no mark means an inactive call.
# Tested on: Vero E6 infected with SARS-CoV-2
# Test: inhibition of SARS-CoV-2 cytopathic effect; higher = more antiviral protection, active = above 15
# Conditions: 48 h
Structure (SMILES),inhibition of SARS-CoV-2 cytopathic effect (1 nM) [%],inhibition of SARS-CoV-2 cytopathic effect (8.33 nM) [%],inhibition of SARS-CoV-2 cytopathic effect (100 nM) [%],inhibition of SARS-CoV-2 cytopathic effect (833.33 nM) [%],inhibition of SARS-CoV-2 cytopathic effect (10000 nM)
CC(=O)Nc1cccc2c1c(Sc1ccc(Cl)cc1)c(C)n2CC(=O)O,-2.31,-3.4,-2.21,-0.59,-0.66%
CCN(c1cc(-c2ccc(CN3CCOCC3)cc2)cc(C(=O)NCc2c(C)cc(C)[nH]c2=O)c1C)C1CCOCC1 [tazemetostat],2.86,0.49,3.47,0.53,-0.93%
CC(C)=CCC[C@]1(C)C=Cc2c(O)c3c(c(CC=C(C)C)c2O1)O[C@]12C(=C[C@@H]4C[C@H]1C(C)(C)O[C@@]2(C/C=C(/C)C(=O)O)C4=O)C3=O [gambogic-acid],2.13,-0.37,0.38,4.87,-14.3%
CN(C)C(=O)C(=O)c1cn(C)c2cc(Cl)c(C(=O)N3CCC(Cc4ccc(F)cc4)CC3)cc12,2.15,-1.11,-2.84,-2.05,6.33%
Cc1ncc(CO)c(CO)c1O [pyridoxine],-15.8,-9.76,-7.58,-12.7,-14.1%
O=C(O)c1ccccc1-c1ccc(C(F)(F)F)cc1 [xenalipin],-4.08,1.65,4.8,4.27,-2.23%
Nc1nccc(Oc2ccc(NC(=O)c3c[nH]cc(-c4ccc(F)cc4)c3=O)cc2F)c1Cl [metatinib],0.06,0.76,0.97,4.29,-2.56%
CC[C@@](C)(Nc1ccnc(-c2c[nH]c3ncccc23)n1)C(=O)NCC(F)(F)F [decernotinib],-1.03,0.41,-0.04,1.86,2.32%
O=C1NCCN1CCN1CCC(c2cn(-c3ccc(F)cc3)c3ccc(Cl)cc23)CC1 [sertindole],-2.53,-4.63,-2.36,-5.98,-11.3%
O=C(O)C[C@H]1CC[C@H](c2ccc(NC(=O)c3nnc(Nc4ccc(F)c(F)c4)o3)cc2)CC1,-0.14,-0.74,0.13,-2.59,-0.04%
CC[C@@H]1Cn2c(c3nc(-c4ccccc4)nc-3n(C)c2=O)N1,-0.6,-0.25,-1.09,0.66,1.21%
O=C(c1cccc(Br)c1)N1CCC(N2CCCC2)CC1,-0.38,1.79,-0.46,2.16,-0.32%
CCCCC#Cc1nc(NC)c2ncn([C@@H]3O[C@H](CO)[C@@H](O)[C@H]3O)c2n1,-0.9,-1.35,0.37,-1.59,-0.62%
CC(=O)N[C@@H](CCC(N)=O)C(=O)O [aceglutamide],1.69,3.16,6.3,1.78,-5.34%
Fc1ccc(-n2cc(CCCCN3CCC4(CC3)OCc3ccccc34)c3ccccc32)cc1 [siramesine],0.05,1.88,1.49,4.24,28.7% (active)
Cc1cn([C@H]2C[C@H](N=[N+]=[N-])[C@@H](CO)O2)c(=O)[nH]c1=O [zidovudine],3.53,3.15,6.14,2.68,-0.41%
CO[C@H]1CC[C@@H](C(=O)c2ccc3nc4c(cc3c2)CCCO4)CC1,-1.37,0.02,-1.45,-0.98,-2.81%
O=C(CCc1ccc(O)cc1)c1c(O)cc(O)cc1O [phloretin],-0.18,-0.18,6.09,-0.49,-1.02%
O=C(COP(=O)(O)O)[C@@H](O)[C@H](O)[C@H](O)COP(=O)(O)O [fosfructose],-6.09,-3.73,-0.5,1.38,-1.68%
COc1cc(N)c(Cl)cc1C(=O)CCC1CCN(CCNS(C)(=O)=O)CC1,-0.46,-0.03,0.79,0.95,-0.74%
Cn1cnnc1Sc1c([N+](=O)[O-])ncn1C,3.11,1.9,2.13,5,2.84%

Structure (SMILES),inhibition of SARS-CoV-2 cytopathic effect (1 nM) [%],inhibition of SARS-CoV-2 cytopathic effect (8.33 nM) [%],inhibition of SARS-CoV-2 cytopathic effect (100 nM) [%],inhibition of SARS-CoV-2 cytopathic effect (833.33 nM) [%],inhibition of SARS-CoV-2 cytopathic effect (10000 nM)
CC(C)n1nccc1-c1ncccc1COc1cccc(O)c1C=O [voxelotor],-1.1,-1.17,-0.23,0.27,6.93%
CCCN(C/C=C/I)C1CCc2cccc(O)c2C1 (stereo not given) [8-hydroxy-PIPAT],3.48,1.88,3.63,3.07,-2.66%
CCN(CC)CCOc1ccc(Cc2ccccc2)cc1,-2.21,-0.5,-4.41,0.19,-0.76%
Cc1nc(Nc2ccc(F)cc2)nc(N2CCc3ccccc3C2C)c1C (stereo not given) [revaprazan],0.41,1.64,2.31,1.17,1.72%
CN1C[C@@H](NS(=O)(=O)N(C)C)C[C@@H]2c3cccc4c3c(cn4C)C[C@H]21 [mesulergine],-0.67,0.79,0.56,0.39,1.25%
O=C(O)CCNc1cc(N2CCc3ccccc3CC2)nc(-c2cccnc2)n1,0.26,0.62,1.71,0.35,-0.17%
CN1C(=O)/C(=C2/C(=O)Nc3ccccc32)c2ccccc21 [meisoindigo],-1.49,-3.61,-2.28,1.46,18.2% (active)
"c1ccc([C@H]2CNCc3ccccc32)cc1 [4-phenyl-1,2,3,4-tetrahydroisoquinoline]",-0.57,5.18,3.96,8.92,3%
N#CC(c1ccnc(OCc2ccc(CN3CCOCC3)cc2)n1)c1nc2ccccc2s1 (stereo not given),-1.68,0.15,1.92,2.82,6.87%
CCCCNc1ncc2c(-c3ccc(CN4CCN(C)CC4)cc3)cn([C@H]3CC[C@H](O)CC3)c2n1,1.92,2.77,-0.22,-9.69,7.04%
Cc1ccc(NC(=O)c2ccc(CN3CCN(C)CC3)cc2)cc1Nc1nc(-c2cccnc2)cs1 [masitinib],1.41,0.48,1.05,1.93,44.8% (active)
OC(CCCN1CCCCC1)(c1ccccc1)c1ccccc1 [diphenidol],-5.55,-3.34,-2.4,-1.92,-2.8%
NC(=O)N1c2ccccc2C=Cc2ccccc21 [carbamazepine],-2.53,-2.53,-0.42,-3.09,-3.17%
CN1CCC(=C2c3ccccc3CC(=O)c3sccc32)CC1 [ketotifen],1.19,4.8,2.53,1.27,-3.64%
C[C@H]1NC(=O)NC1=O [5-methylhydantoin-(D)],-0.22,-0.75,-0.63,-6.83,0.71%
O=C(Nc1ccccc1)OCC(CN1CCCCC1)OC(=O)Nc1ccccc1 (stereo not given) [diperodon],0.17,-0.37,0.05,-2.3,-5.11%
Cc1ccc(C23CNCC2C3)cc1 (stereo not given) [bicifadine],0.67,-0.49,0.91,-1.53,-0.3%
Cn1ncnc1COc1nn2c(-c3cc(F)ccc3F)nnc2cc1C(C)(C)C,3.33,3.4,3.15,1.53,0.81%
CCCCCCCCCCCCCCCCCCOP(=O)([O-])OC1CC[N+](C)(C)CC1 [perifosine],0.3,-1.34,-0.76,-1.89,-0.93%
CCC(=O)O[C@@](Cc1ccccc1)(c1ccccc1)[C@@H](C)CN(C)C [levopropoxyphene],7.6,2.53,1.97,0.91,-3.41%

# — the supplement of paper PMC13380429
